# Data: PubChem BioAssay AID1029 (Sanford-Burnham Center for Chemical Genomics, 2008)
# Hit rate of the full screen: of about 110,000 compounds, about 80 (0.07%) were called active. For the sample, actives were picked, then their nearest neighbours and some compounds at random. Values without a mark were called inactive.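 How the source made its calls: active means inhibition above the mean of the plate negative controls plus 5 SD (cut at about 13% in these data); inactive means the rest.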
# Assay: inhibitors of macrophage phagocytosis, primary screen, imaging, J774A.1 cells, IgG beads (AID 1029);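 further: phagocytic index as fraction of beads internalized from green versus red external bead signal; plate controls were DMSO negative control for no effect and cytochalasin-D positive control for full effect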
# Conditions: J774A.1 macrophage IgG-bead phagocytosis, at 5 µM, active compounds read high
row,SMILES,inhibition
1,CCOC(=O)C(O)(c1ccc(NC(=O)c2ccco2)c(OC)c1)C(F)(F)F (centres undefined),2.8%
2,CCOC(=O)C(O)(c1ccc(N)c(OC)c1)C(F)(F)F (centres undefined),-1.1%
3,CN(C)C(=O)Oc1ccc(OCc2cccc[n+]2C)cc1,-2.17%
4,O=c1[nH]c(=S)n(C2CC2)c(O)c1/C=N/N1CCOCC1,-3.16%
